Growth inhibition data for 20 molecules are collected here from PubChem BioAssay (NCI).

The nature of test [1]: NCI Yeast Anticancer Drug Screen. Data for the rad50 strain (AID 155).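 Further: 0% = growth of vehicle-only cultures of the same strain.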 The conditions noted are these: S. cerevisiae rad50 strain growth inhibition; at 50.0 µM; hits give high values. Put shortly:
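Compounds were tested on a yeast strain with an engineered DNA damage repair alteration; the reported value is growth inhibition normalised to vehicle treatment.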

Test [2] can be described thus: NCI Yeast Anticancer Drug Screen. Data for the mec2-1 strain (AID 157). The conditions noted are these: S. cerevisiae mec2-1 strain, at 50.0 µM, hits give high values. In a few lines: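 Test agents were screened against the mec2-1 yeast strain, with defined DNA repair or cell cycle alteration. Growth was scored as inhibition against vehicle-only controls.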
The nature of test [3]: NCI Yeast Anticancer Drug Screen. Data for the sgs1 mgt1 strain (AID 161).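 Further: 0% = growth of cultures given vehicle only.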 The following applies: S. cerevisiae sgs1 mgt1 strain, at 50.0 µM, hits give high values. In a few lines:
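Inhibition of yeast growth, normalised to vehicle-treated controls, is reported for a strain bearing genetic alterations in DNA damage repair.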

Test [4] can be described thus: NCI Yeast Anticancer Drug Screen. Data for the cln2 rad14 strain (AID 165).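 Further: 0% = growth equal to vehicle treated cultures.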 The conditions noted are these: S. cerevisiae cln2 rad14 strain, at 50.0 µM, hits give high values. Put shortly: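 Growth of compound-exposed yeast (cln2 rad14 genotype) measured and expressed as inhibition relative to vehicle.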
Test [5] is described as follows: NCI Yeast Anticancer Drug Screen. Data for the bub3 strain (AID 167). The following applies: S. cerevisiae bub3 mutant strain, at 50.0 µM, hits give high values. Put shortly: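 Growth of a checkpoint-deficient yeast mutant is measured after compound exposure. Values represent inhibition relative to vehicle.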
The nature of test [6]: NCI Yeast Anticancer Drug Screen. Data for the mlh1 rad18 strain (AID 175). The following applies: S. cerevisiae mlh1 rad18 strain growth inhibition; at 50.0 µM; hits give high values. Put shortly: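 In this whole-cell yeast screen, a strain with altered DNA damage repair is challenged with compound, and its growth is measured against matched vehicle-treated controls.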

Values joined by “and” are separate entries in the source; they are usually repeats but may differ in a detail not shown here. Equal values may be shown once. About 79,000 compounds went through this panel and 15% of them were active in at least one assay; those are over-represented in the sample as a whole. Unmarked numbers belong to inactive results. Active and inactive are the calls of the source. No stated cut-off is given here; in the data, active means growth inhibition above about 70%; inactive means the rest.

For `CN1CCC23c4c5cc(-c6cc7c8c(c6O)OC6C(O)C=CC9C(C7)N(C)CCC896)c(O)c4OC2C(O)C=CC3C1C5` (stereo not given), the growth inhibition in test [1] is -5.2% and 0.8%; in test [2], -10.7% and -11.2%; in test [3], 1.9% and 2.85%; in test [4], -13.2% and 4.85%; in test [5] it was -4.45% and 7.4%; in test [6], -4.8% and 1.75%.

Take `COC1=CC(=Nc2ccc(N(CCCl)CCCl)cc2)C=CC1=O`: the growth inhibition was 17.6% in test [1]; 26.8% in test [2]; 14.3% in test [3]; 11.4% in test [4]; 15.1% in test [5]; 28.6% in test [6].

On to `O=C(CC(=O)C(=O)Nc1ccccc1)CC(c1ccccc1)c1c(O)c2ccccc2oc1=O` (stereo not given), for which the growth inhibition was 9% in test [1]; 5.3% in test [2]; 26.4% in test [3]; 12.6% in test [4]; 1.4% in test [5]; 18.5% in test [6].

`CC(=O)OCC12CCC(C)=CC1OC1C(N(C)C)C(O)C2(C)C12CO2` (stereo not given): the growth inhibition in test [1] is 33.1%; in test [2] it was 49.6%; in test [3], 16.5%; in test [4], 39.1%; in test [5], 18.4%; in test [6], -16.9%.

In the case of `CNC(=O)c1cn(C2OC(CO)C(O)C2O)c2ncnc(N)c12` (stereo not given), the growth inhibition is -5.95% in test [1]; 8.3% in test [2]; 4.7% in test [3]; -1.25% in test [4]; -1.05% in test [5]; 5.65% in test [6].

Consider `Nc1cc(N)nc(N)n1`, for which the growth inhibition in test [1] is 18.1%; in test [2], -2.9%; in test [3] it was 1.35%; in test [4], -4.6%; in test [5] it was -18.9%; in test [6] it was 6.2%.

As for `C1CC[N-]CC1.C1CC[N-]CC1.C1CC[N-]CC1.C1CC[N-]CC1.[Cl][Rh][Cl]`, the growth inhibition in test [1] is -12.5%; in test [2] it was 28.6%; in test [3] it was 8.5%; in test [4], -13.9%; in test [5], -58%; in test [6] it was -18.4%.

With `CCOP(=O)(OCC)C(C)(CC)/N=C(\N)NC#N` (stereo not given), the growth inhibition in test [1] was -4.8%; in test [2], -36.9%; in test [3], -8.85%; in test [4], 12%; in test [5] it was 15%; in test [6], -18.1%.

As to `O=C1C2C(C(=O)N1c1ccc(Cl)c(Cl)c1)C1(Cl)C(Cl)=C(Cl)C2(Cl)C1(Cl)Cl` (stereo not given), the growth inhibition in test [1] was 91.8% (active); in test [2], 95.2% (active); in test [3], 96.1% (active); in test [4], 86.5% (active); in test [5] it was 94.1% (active); in test [6] it was 95.7% (active).

Turning to `C[C@]12C=CC(=O)NC[C@@H]1CC[C@@H]1[C@@H]2CC[C@]2(C)[C@@H](OC(=O)COc3ccc(N(CCCl)CCCl)cc3)CC[C@@H]12`, the growth inhibition in test [1] is 18.1%; in test [2], 5.05%; in test [3], 8.1%; in test [4], 1.2%; in test [5] it was 3.05%; in test [6], -7.65%.

In the case of `O=[N+]([O-])O.[NH-]C1CCCCC1[NH-].[NH-]C1CCCCC1[NH-].[OH-].[OH-].[Pt+4].[Pt+4]` (stereo not given), the growth inhibition in test [1] was 49.8%; in test [2] it was -4.8%; in test [3], -29.3%; in test [4], -5.45%; in test [5], -41%; in test [6], 30.2%.

Consider `COc1ccc2c(c1O)[C@@]13C=C(O)C(=O)C=C1[C@@H](C2)N(C)CC3`, for which the growth inhibition was 40% in test [1]; 4.6% in test [2]; 11.6% in test [3]; 23.6% in test [4]; -2.6% in test [5]; -47.9% in test [6].

As for `C=C(C)CC1(CC)C(=O)NC(=S)NC1=O`, the growth inhibition is -11.8% and -1.6% in test [1]; -21.6% and -1.3% in test [2]; 0.35% in test [3]; 6% in test [4]; -5.6% in test [5]; -13.4% and 12.1% in test [6].

Consider `CC(Cl)C(=O)OC(C)C(=O)O` (stereo not given), for which the growth inhibition in test [1] was 12.1%; in test [2], 17.1%; in test [3], 12.5%; in test [4], 8%; in test [5] it was -2.7%; in test [6], 3.4%.

In the case of `CC(C)N1COC2Cc3ccccc3CC21` (stereo not given), the growth inhibition was -7.15% in test [1]; 1.65% in test [2]; -29% in test [3]; 10.1% in test [4]; -20.2% in test [5]; -16.9% in test [6].

With `COc1cc([N+](=O)[O-])ccc1[As](=O)(O)O`, the growth inhibition is 0% in test [1]; -4.1% in test [2]; 8.95% in test [3]; -63.5% in test [4]; 10.7% in test [5]; -1.05% in test [6].

For `NC(=O)C1(Cl)CCCCC1`, the growth inhibition in test [1] is -11.8%; in test [2], -22.8%; in test [3], -20.8%; in test [4], -11.2%; in test [5] it was -6.1%; in test [6] it was -6.25%.

As to `O=C1NC(=S)NC(=O)C1=Cc1cccc2cc3ccccc3cc12`, the growth inhibition in test [1] is 97.7% (active); in test [2], 98.8% (active); in test [3], 98.5% (active); in test [4], 93.3% (active); in test [5], 98.1% (active); in test [6], 97% (active).

Turning to `COC(=O)C(C)N(CCCl)P(=O)(N1CC1)N1CC1` (stereo not given), the growth inhibition was 5.4% in test [1]; 8.2% in test [2]; 11.4% in test [3]; 9.1% in test [4]; 4.35% in test [5]; 1.85% in test [6].

As to `C=CCN(CC=C)C(Cc1ccccc1)c1ccccc1` (stereo not given), the growth inhibition was 2.95% in test [1]; -7.75% in test [2]; -5.85% in test [3]; -5.6% in test [4]; 11.3% in test [5]; -5.95% in test [6].
